An excerpt weighted towards active compounds, which were near 1.4% of everything screened.
MEX-5 binding: C. elegans MEX-5 TCR-2 RNA binding activity. Q9XUB2. MEX-5/FITC-TCR2 RNA binding, fluorescence polarization; hits give low values. activity score (negative = inhibition of binding), % at 10 µM. hit rate 0.38% among 300,000;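 active = inhibition past about -25% in most replicates, and total fluorescence under double the plate's negative control median, limit read from the data; inconclusive = replicates evenly split on the limit, or fluorescence at least double controls; inactive = too little inhibition in most replicates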;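 also: 0% = DMSO and -100% = 5 µM competing unlabeled TCR2 RNA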
MCL1-BIM inh: disrupts human MCL1 binding to BIM-BH3 peptide. Q07820. GST-MCL1 / FITC-Bim-BH3 fluorescence polarization. hit rate 0.68% among 320,000. inhibition, % at 10.9 µM. AID 2057;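 active = inhibition above the mean inhibition of all tested compounds plus 3 SD, set per campaign, cut at about 40% in these data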;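 also: 0% = DMSO wells and 100% = unlabeled Bim-BH3 peptide control; higher means more loss of mP so more displacement of Bim peptide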
Target sequence (Q07820 whole entry, looked up): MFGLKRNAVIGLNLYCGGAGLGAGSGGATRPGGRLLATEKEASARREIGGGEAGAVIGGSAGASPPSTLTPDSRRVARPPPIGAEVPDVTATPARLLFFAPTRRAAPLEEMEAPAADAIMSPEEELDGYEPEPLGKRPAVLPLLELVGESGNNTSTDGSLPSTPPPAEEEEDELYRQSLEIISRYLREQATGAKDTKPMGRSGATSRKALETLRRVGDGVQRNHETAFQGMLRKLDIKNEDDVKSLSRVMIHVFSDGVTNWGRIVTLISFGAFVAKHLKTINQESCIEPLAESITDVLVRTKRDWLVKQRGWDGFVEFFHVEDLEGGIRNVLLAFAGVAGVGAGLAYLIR
GLD-1 TGE inh: GLD-1-TGE RNA interaction inhibition (C. elegans). purified GLD-1 + fluorescein TGE RNA, fluorescence polarization. inhibition, % at 5.96 µM. hit rate 0.44% among 320,000. AID 2280;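 active = percent inhibition above a per-plate cutoff, the plate mean of test compounds plus 3 SD, cut at about 30% in these data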;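 also: 0% = DMSO wells with GLD-1 and probe and 100% = wells lacking GLD-1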
E coli Lon inh: E. coli protease La inhibition | P0A9M0 | hit rate 0.42% among 360,000 | purified E. coli Lon protease, fluorescence polarization | inhibition, % at 7.94 µM; in the data active = inhibition above about 13%, passing the limit was not always enough;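 also: 0% = enzyme with probe and DMSO and 100% = no enzyme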
BCLXL inh: Bcl-xL (human) inhibition. GST-Bcl-xL / FITC-Bim BH3 peptide fluorescence polarization. hit rate 0.7% among 320,000. AID 2129. Q07817. inhibition, % at 10.9 µM;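 active = inhibition above the mean of all tested compounds plus 3 SD, cutoff set per campaign, cut at about 30% in these data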;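 also: 0% = DMSO wells and 100% = unlabeled Bim-BH3 peptide competitor; inhibitors lower millipolarization by displacing the labeled peptide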
Numbers without * were called inactive; ? = inconclusive; . = no result shown.

SMILES	MEX-5 binding	MCL1-BIM inh	GLD-1 TGE inh	E coli Lon inh	BCLXL inh
C=CCNC(=S)N/N=C/c1ccc(-c2ccc(Cl)cc2Cl)o1	-1	2	5	-18	1
Oc1[nH]c2ccccc2c1N=NC(=S)N1CCOCC1	-41*	7	-2	-1	0
CNc1sc(C(=O)c2ccccc2F)c(N)c1-c1nc2ccccc2s1	1	23	14	-4	18
Cc1c(C(c2cccc(Br)c2)c2c(C)n(C)n(-c3ccccc3)c2=O)c(=O)n(-c2ccccc2)n1C	0	-3	-5	1	2
COc1ccc(/C=C2\CCCc3c2nc2ccccc2c3C(=O)OCC(=O)c2c(N)n(C)c(=O)n(C)c2=O)cc1	0	39	101*	.	41*
CC(C)Oc1ccc(Br)cc1/C=N\NC(N)=S	2	12	6	-16	1
COc1ccc(-c2cc(=O)c3ccc(O)cc3o2)cc1OC	.	.	.	-2	.
COc1ccc(-n2cc(CNCc3cnc4ccccn34)c(-c3cccc(F)c3)n2)cc1	-37*	-1	-5	-14	6
CC1(C)CC(=O)C2=C(C1)N1C(=C(C#N)C2c2ccc(Cl)cc2)N=C(N)c2ccccc21 (configuration not stated)	0	3	61*	-1	6
Cc1cc(C)c(S(=O)(=O)NCc2ccc3c(c2)cc(C)n3C)c(C)c1	0	0	20	14	-1
Cc1ccc(-n2c(SC3CCOC3=O)nc3ccccc3c2=O)cc1 (configuration not stated)	1	9	4	.	31*
Cc1cc(O)c2c(c1)C(=O)[C@@]13Oc4c5c(c(O)c6c(O)cc(C)cc46)C(=O)C[C@H](O)[C@H]5[C@@H]1[C@@H](O)CC(=O)C3=C2O	.	.	.	20*	.
Cc1cc[n+](-c2nc3ccccc3nc2[N-]S(=O)(=O)c2ccccc2)cc1	0	17	12	2	17
Oc1cc2c(cc1O)C(c1ccccc1)CNCC2 (configuration not stated)	-30*	13	1	9	19
COc1ccc(CCNc2c(C=O)c(=O)[nH]c3ccccc23)cc1OC	1	-2	5	3	0
Cn1ncc(Cl)c1C(=O)N/N=C/c1cccc(OC2CSC2)c1	-36*	7	4	-3	4
O=C(/C=C/c1ccc(O)c(O)c1)c1ccccc1O	-38*	-6	1	-11	-3
CC(c1nccs1)N(C)c1nc2nonc2nc1NC1CC1 (configuration not stated)	-8	37	28	10	33*
CC1(OC(=O)C2CCCC2)C(=O)C=C2C=C3CCCCN3C=C2C1=O (configuration not stated)	-8	47*	18	22	32*
CN(C)Cc1c(O)ccc2c(=O)c(-c3ccc(Cl)cc3)coc12	-2	3	3	-2	7
Cc1cc2c(n1-c1ccc(C(=O)O)cc1)CCCCC2	-62*	.	.	.	.
CNC(=O)/C(C#N)=C/c1c(N(Cc2ccccc2)Cc2ccccc2)nc2c(C)cccn2c1=O	1	0	5	-12	154*
COc1ccc(OC(=O)c2cnn(-c3ccccc3)c2C)cc1	0	2	-2	7	5
Cc1cc(C(=O)N/N=C2\CC(=O)CC(C)(C)C2)c2ccccc2n1	-4	22	63*	1	18
CCCCc1cn([C@@H](CCCCN)C(=O)N2CCNCC2)nn1	-29*	36	25	11	39*
CC1=CC(=C(C#N)c2nc3ccccc3s2)C=C(C)N1CC1CCCO1 (configuration not stated)	-36*	-4	4	-12	-5
COc1ccc(CC(=O)NNC(=O)c2cc(C)[nH]n2)cc1	-8	-7	2	-2	-1
O=C(NNC(=O)c1cc(Br)ccc1Cl)c1csc(N2CCOCC2)n1	-3	6	-1	-2	3

High-throughput results (PubChem BioAssay)
